# Tests used:
# [1] = target: Ribosomal protein S6 kinase alpha-6 (Homo sapiens) (UniProt Q9UK32); settings: at 1 µM;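 also: each value is a mean inhibition of RSK4 from a GSK PKIS panel screen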
# [2] = target: T1, Serine/threonine-protein kinase Sgk1 (Homo sapiens) (UniProt O00141); settings: at 0.1 µM
# T1 sequence (whole entry): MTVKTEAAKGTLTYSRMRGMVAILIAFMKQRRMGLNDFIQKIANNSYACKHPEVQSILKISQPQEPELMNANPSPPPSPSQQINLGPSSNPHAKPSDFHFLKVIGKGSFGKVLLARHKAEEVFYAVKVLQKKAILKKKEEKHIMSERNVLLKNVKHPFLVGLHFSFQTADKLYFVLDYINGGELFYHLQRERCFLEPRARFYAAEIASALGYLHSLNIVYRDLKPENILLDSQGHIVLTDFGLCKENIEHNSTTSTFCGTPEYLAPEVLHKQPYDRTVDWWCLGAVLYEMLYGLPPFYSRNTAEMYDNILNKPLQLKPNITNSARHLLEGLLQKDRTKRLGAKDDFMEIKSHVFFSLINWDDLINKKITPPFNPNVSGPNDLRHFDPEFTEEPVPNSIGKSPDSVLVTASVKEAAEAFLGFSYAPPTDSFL
# [3] = target: T1, Serine/threonine-protein kinase Sgk1 (Homo sapiens); settings: at 1 µM
# [4] = target: T2, Serine/threonine-protein kinase Sgk2 (Homo sapiens) (UniProt Q9HBY8); settings: at 0.1 µM
# T2 sequence (whole entry): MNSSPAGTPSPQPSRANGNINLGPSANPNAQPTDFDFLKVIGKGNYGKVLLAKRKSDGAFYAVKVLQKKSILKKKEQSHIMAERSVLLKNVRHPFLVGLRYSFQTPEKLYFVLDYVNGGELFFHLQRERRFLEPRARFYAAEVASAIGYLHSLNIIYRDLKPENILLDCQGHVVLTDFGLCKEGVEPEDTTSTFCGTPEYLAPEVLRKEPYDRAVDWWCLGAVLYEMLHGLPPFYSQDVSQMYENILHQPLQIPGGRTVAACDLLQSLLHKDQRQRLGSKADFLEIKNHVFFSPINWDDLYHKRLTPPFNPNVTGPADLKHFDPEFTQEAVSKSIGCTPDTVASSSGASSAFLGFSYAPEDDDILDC
# [5] = target: T2, Serine/threonine-protein kinase Sgk2 (Homo sapiens); settings: at 1 µM
# [6] = target: T3, Serine/threonine-protein kinase Sgk3 (Homo sapiens) (UniProt Q96BR1); settings: at 0.1 µM
# T3 sequence (whole entry): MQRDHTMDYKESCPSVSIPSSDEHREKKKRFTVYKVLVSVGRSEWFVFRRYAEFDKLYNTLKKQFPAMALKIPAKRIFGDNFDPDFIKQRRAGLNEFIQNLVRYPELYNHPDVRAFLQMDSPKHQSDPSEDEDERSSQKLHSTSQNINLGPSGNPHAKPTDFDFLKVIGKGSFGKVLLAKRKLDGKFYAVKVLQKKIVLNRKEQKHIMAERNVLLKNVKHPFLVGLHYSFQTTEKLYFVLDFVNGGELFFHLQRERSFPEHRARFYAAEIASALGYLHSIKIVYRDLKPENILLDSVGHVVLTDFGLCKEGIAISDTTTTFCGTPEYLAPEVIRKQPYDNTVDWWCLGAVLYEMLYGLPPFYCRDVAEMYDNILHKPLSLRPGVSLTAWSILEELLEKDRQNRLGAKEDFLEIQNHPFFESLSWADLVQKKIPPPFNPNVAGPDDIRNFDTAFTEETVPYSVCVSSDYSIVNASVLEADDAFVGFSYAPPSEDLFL
# [7] = target: T3, Serine/threonine-protein kinase Sgk3 (Homo sapiens); settings: at 1 µM
# [8] = target: 5'-AMP-activated protein kinase catalytic subunit alpha-1 (Homo sapiens) (UniProt Q13131); settings: at 0.1 µM
# [9] = target: 5'-AMP-activated protein kinase catalytic subunit alpha-1 (Homo sapiens) (UniProt Q13131); settings: at 1 µM
# [10] = target: 5'-AMP-activated protein kinase catalytic subunit alpha-2 (Homo sapiens) (UniProt P54646); settings: at 0.1 µM
# [11] = target: 5'-AMP-activated protein kinase catalytic subunit alpha-2 (Homo sapiens) (UniProt P54646); settings: at 1 µM
# [12] = target: T4, NUAK family SNF1-like kinase 1 (Homo sapiens) (UniProt O60285); settings: at 0.1 µM
# T4 sequence (whole entry): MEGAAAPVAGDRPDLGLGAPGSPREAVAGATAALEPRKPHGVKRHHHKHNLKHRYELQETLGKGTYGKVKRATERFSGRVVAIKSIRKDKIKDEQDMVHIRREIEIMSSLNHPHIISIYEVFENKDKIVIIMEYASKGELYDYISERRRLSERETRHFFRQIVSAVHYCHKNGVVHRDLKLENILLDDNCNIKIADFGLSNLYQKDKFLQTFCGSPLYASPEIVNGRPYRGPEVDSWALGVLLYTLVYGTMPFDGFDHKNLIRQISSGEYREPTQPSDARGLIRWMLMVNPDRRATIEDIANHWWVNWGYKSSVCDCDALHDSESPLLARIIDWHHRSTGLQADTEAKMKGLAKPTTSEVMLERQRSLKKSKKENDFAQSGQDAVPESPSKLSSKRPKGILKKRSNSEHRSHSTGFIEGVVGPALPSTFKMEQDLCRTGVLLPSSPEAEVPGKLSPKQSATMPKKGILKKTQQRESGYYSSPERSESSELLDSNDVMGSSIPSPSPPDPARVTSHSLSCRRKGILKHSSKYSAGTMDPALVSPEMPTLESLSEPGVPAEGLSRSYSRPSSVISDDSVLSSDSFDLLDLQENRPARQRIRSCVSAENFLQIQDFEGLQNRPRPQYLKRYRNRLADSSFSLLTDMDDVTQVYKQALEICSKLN
# [13] = target: T4, NUAK family SNF1-like kinase 1 (Homo sapiens); settings: at 1 µM
# [14] = target: T5, Serine/threonine-protein kinase BRSK1 (Homo sapiens) (UniProt Q8TDC3); settings: at 0.1 µM
# T5 sequence (whole entry): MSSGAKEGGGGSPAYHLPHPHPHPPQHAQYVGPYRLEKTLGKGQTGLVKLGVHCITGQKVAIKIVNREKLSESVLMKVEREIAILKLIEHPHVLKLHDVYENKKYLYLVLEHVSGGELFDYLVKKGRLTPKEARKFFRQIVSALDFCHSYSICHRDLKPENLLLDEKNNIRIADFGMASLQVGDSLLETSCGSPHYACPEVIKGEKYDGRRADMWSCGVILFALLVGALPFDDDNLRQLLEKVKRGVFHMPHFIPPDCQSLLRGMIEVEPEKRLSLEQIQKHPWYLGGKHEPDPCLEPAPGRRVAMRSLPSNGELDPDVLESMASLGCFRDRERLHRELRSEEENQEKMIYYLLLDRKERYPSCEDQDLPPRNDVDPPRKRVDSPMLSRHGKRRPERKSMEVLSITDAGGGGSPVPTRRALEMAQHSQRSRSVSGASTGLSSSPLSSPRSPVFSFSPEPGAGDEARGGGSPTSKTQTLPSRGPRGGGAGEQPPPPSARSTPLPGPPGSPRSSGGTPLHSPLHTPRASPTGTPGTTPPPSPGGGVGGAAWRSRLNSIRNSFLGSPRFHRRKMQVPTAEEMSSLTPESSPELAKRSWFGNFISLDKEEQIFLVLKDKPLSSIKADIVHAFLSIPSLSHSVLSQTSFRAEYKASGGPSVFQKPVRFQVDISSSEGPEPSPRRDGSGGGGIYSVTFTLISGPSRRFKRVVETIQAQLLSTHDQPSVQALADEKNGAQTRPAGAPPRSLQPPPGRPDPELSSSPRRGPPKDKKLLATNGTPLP
# [15] = target: T5, Serine/threonine-protein kinase BRSK1 (Homo sapiens); settings: at 1 µM
# [16] = target: T6, Serine/threonine-protein kinase BRSK2 (Homo sapiens) (UniProt Q8IWQ3); settings: at 0.1 µM
# T6 sequence (whole entry): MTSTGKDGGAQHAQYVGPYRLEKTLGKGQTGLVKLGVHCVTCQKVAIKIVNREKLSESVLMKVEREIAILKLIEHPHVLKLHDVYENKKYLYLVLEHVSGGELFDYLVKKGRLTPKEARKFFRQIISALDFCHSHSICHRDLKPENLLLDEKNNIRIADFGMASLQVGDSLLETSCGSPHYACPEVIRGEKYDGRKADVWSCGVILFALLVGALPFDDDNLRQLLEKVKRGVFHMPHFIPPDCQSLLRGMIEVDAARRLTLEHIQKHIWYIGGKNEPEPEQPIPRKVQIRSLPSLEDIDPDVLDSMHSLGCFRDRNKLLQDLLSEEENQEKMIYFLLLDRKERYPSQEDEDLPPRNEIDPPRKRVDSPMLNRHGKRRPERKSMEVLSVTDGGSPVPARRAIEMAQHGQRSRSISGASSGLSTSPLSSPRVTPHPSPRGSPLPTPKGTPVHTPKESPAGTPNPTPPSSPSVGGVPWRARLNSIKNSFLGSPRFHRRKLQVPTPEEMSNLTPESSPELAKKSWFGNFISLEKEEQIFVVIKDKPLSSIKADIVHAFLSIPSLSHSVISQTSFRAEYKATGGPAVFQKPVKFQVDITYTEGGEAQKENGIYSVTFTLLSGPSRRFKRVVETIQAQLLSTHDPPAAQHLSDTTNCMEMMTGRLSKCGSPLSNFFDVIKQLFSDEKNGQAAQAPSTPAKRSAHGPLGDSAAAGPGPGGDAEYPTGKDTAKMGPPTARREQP
# [17] = target: T6, Serine/threonine-protein kinase BRSK2 (Homo sapiens); settings: at 1 µM
# [18] = target: Calcium/calmodulin-dependent protein kinase type 1D (Homo sapiens) (UniProt Q8IU85); settings: at 0.1 µM
# [19] = target: Calcium/calmodulin-dependent protein kinase type 1D (Homo sapiens) (UniProt Q8IU85); settings: at 1 µM
# [20] = target: Calcium/calmodulin-dependent protein kinase type II subunit alpha (Homo sapiens) (UniProt Q9UQM7); settings: at 0.1 µM;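 also: reported values are averages (mean inhibition of CAMK2A)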
# Calcium/calmodulin-dependent protein kinase type II subunit alpha (Homo sapiens), sequence (Q9UQM7 whole entry): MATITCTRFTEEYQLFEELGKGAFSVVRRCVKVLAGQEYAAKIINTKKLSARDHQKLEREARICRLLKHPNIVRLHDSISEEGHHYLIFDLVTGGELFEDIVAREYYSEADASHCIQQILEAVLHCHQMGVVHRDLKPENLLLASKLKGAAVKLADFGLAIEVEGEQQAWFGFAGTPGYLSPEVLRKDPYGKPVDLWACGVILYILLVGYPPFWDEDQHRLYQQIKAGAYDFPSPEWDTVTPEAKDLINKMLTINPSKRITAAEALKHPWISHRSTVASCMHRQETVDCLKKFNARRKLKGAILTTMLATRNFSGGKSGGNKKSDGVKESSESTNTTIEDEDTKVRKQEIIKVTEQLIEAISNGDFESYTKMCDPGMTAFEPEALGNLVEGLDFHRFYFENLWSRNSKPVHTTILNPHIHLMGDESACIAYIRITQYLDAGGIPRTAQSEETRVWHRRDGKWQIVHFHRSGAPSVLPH
# 5'-AMP-activated protein kinase catalytic subunit alpha-2 (Homo sapiens), sequence (P54646 whole entry, looked up): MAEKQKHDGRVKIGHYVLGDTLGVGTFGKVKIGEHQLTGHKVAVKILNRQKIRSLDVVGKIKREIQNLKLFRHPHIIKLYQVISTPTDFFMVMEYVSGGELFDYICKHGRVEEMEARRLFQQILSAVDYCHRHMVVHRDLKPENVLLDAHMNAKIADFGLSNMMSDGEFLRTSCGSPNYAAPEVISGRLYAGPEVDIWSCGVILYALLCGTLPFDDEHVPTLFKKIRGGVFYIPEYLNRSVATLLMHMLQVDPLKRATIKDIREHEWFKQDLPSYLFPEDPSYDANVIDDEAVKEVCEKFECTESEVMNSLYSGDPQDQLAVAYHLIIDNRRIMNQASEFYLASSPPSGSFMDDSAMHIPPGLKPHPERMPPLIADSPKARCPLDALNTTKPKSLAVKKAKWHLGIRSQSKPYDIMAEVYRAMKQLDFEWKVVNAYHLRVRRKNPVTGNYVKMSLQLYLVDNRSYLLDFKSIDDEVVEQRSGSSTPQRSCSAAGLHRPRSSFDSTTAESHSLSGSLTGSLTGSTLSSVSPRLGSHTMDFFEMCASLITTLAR
# Ribosomal protein S6 kinase alpha-6 (Homo sapiens), sequence (Q9UK32 whole entry): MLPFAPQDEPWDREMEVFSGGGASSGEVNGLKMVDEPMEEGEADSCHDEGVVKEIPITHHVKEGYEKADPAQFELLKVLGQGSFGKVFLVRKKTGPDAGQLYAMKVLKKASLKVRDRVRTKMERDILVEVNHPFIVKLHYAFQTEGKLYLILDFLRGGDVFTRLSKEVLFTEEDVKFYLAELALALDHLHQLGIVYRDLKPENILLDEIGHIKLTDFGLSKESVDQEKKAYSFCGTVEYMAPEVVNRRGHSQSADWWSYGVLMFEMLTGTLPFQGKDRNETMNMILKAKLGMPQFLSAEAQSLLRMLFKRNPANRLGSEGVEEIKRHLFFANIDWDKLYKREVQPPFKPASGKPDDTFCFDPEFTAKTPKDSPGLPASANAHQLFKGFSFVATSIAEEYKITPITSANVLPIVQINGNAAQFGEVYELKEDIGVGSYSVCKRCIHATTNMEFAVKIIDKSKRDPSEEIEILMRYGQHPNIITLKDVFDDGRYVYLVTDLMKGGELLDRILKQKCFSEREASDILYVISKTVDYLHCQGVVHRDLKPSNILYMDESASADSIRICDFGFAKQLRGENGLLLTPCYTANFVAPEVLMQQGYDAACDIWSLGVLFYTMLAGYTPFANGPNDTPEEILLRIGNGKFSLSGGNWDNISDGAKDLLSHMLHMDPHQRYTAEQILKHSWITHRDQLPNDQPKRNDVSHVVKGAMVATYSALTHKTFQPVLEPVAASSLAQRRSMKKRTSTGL
# 5'-AMP-activated protein kinase catalytic subunit alpha-1 (Homo sapiens), sequence (Q13131 whole entry, looked up): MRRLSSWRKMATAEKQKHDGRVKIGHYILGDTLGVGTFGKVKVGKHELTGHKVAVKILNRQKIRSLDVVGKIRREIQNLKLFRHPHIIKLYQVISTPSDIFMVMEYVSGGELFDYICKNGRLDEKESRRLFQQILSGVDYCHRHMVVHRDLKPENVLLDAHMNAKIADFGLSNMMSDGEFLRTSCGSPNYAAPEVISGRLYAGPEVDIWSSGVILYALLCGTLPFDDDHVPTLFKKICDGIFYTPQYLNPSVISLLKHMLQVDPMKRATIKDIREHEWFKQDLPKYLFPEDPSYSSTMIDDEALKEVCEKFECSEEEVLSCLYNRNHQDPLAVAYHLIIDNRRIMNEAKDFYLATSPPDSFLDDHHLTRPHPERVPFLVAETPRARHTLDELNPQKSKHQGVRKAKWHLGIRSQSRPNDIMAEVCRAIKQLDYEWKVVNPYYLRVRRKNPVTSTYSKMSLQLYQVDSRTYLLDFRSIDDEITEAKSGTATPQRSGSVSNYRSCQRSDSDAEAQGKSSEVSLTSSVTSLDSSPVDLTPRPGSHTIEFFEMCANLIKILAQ
# Calcium/calmodulin-dependent protein kinase type 1D (Homo sapiens), sequence (Q8IU85 whole entry, looked up): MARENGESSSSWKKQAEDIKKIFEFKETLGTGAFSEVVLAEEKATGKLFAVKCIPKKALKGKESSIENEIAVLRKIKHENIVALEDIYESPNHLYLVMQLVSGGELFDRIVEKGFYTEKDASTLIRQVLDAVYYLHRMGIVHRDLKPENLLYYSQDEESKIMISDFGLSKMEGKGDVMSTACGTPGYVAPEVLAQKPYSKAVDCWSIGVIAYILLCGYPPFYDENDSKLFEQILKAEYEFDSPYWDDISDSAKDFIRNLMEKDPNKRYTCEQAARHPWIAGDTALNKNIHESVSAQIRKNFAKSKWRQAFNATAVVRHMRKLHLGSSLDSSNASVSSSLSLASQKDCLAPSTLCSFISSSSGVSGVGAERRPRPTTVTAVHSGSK
SMILES,inhibition [1] [%],inhibition [2] [%],inhibition [3] [%],inhibition [4] [%],inhibition [5] [%],inhibition [6] [%],inhibition [7] [%],inhibition [8] [%],inhibition [9] [%],inhibition [10] [%],inhibition [11] [%],inhibition [12] [%],inhibition [13] [%],inhibition [14] [%],inhibition [15] [%],inhibition [16] [%],inhibition [17] [%],inhibition [18] [%],inhibition [19] [%],inhibition [20] [%]
CN(C)C(=O)O[C@H]1CN[C@H](C#Cc2cc3ncnc(Nc4ccc(OCc5cccc(F)c5)c(Cl)c4)c3s2)C1,1.62,0.38,1.38,0.9,-0.85,0.13,0.86,2.01,2.18,1.83,3.32,1.87,1.59,2.39,3.13,2.38,2.85,0.05,0.1,2.54
C[C@@H](Oc1cc(-n2cnc3ccc(OCC4CCN(C)CC4)cc32)sc1C(N)=O)c1ccccc1C(F)(F)F,54.9,0.5,2.02,-2.58,-0.14,-1.97,-2.55,5.76,32.6,2.88,14,50.5,76.6,22.4,61.1,33.9,74.5,0,4.15,-0.63
N#Cc1c(NC(=O)c2ccccc2F)sc2c1CCCC2,0.41,0.71,0.65,-4.27,-5.49,-2.68,-2.69,-0.84,0.73,1.26,0.55,2.6,3.42,0.36,1.62,1.76,3.8,-0.22,0.3,-2.24

# — ChEMBL document CHEMBL1961873, “Compounds: GSK PKIS; Assays: Nanosyn kinase panel” (2012)
